# Experimental data as given in publication PMC5540273 (PLoS ONE, 2017).
# System: TYRO3
# Settings: concentration: 1 μM, replicates: in singlicate; n = 1
# 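Also: KINOMEscan kinase panel screen.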
row,SMILES,%Inh [%]
1,COC(=O)Nc1nc2cc(Oc3ccc(NC(=O)Nc4cc(F)ccc4F)cc3)ccc2[nH]1.Cl [GW701424],0
2,O=c1cc(N2CCOCC2)nc2n(Cc3cccc(Cl)c3Cl)c(C3CC3)nn12 [GSK2358994],35
3,Nc1nccc(-c2c(-c3ccc(F)cc3)ncn2C2CCN(CC(F)(F)F)CC2)n1 [SB-236560],0
4,O=C(Nc1cccc(-c2nn3ncccc3c2-c2ccnc(Nc3cccc(C(F)(F)F)c3)n2)c1)c1c(F)cccc1F [GSK299495],87
5,CSc1ccc(-c2cc3ncnc(SCC(=O)O)c3s2)cc1,0
6,Cn1ccc2ncnc(Oc3ccc(NC(=O)Nc4ccncc4)c(Cl)c3)c21,0
7,O=c1cc(N2CCOCC2)nc2n(Cc3cccc4ccccc34)ccn12 [GSK2333389],0
8,CCc1nc(-c2cccc(C)c2)c(-c2ccnc(NCc3ccccc3)c2)s1,0
9,CC(C)(C)n1cnc2c(N)ncnc21 [SKF-97359],0
10,COc1ccc(CNC(=O)NC2CCN(c3ccnc(Nc4ccc(OC)cc4)n3)C2)cc1 (centres unmarked) [GSK1379727],0
11,NCCNS(=O)(=O)c1ccc(-c2ccnc3[nH]ccc23)cc1 [GSK977617],0
12,Fc1ccc(-c2ncn(CCCN3CCOCC3)c2-c2ccccn2)cc1 [SB-211742],8
13,O=c1cc(N2CCOCC2)nc2n(Cc3cccc(F)c3)ccn12 [GSK2297430],12
14,COc1cc(Nc2nccc(N3CCC(NC(=O)c4cccc(NC(C)=O)c4)C3)n2)cc(OC)c1OC (centres unmarked) [GSK1379754],0
15,Cc1cccc(Cn2ccn3c(=O)cc(N4CCOCC4)nc23)c1 [GSK2297542],8
16,O=C(NOCC1CC1)c1ccc(F)c(F)c1Nc1ccc(I)cc1Cl,0
17,C[C@@H](Oc1cc(-n2cnc3ccc(NC(=O)NC(C)(C)C)cc32)sc1C(N)=O)c1ccccc1Cl [GSK346294],0
18,Cc1nnc(-c2ccc(C)c(-c3ccc(C(=O)Nc4ccc(NS(C)(=O)=O)cc4)cc3)c2)o1 [GW702865],0

row,SMILES,%Inh [%]
1,N#Cc1ccc(-c2cc(-c3c[nH]nc3-c3ccccn3)ccn2)cc1 [GW693028],24
2,O=C(Nc1n[nH]c2cc(-c3cccc(F)c3)ccc12)C1CC1 [SB-735464],0
3,Cn1cc(-c2ccc3c(c2)CCN3C(=O)Cc2ccccc2Cl)c2c(N)ncnc21 [GSK2608885],100
4,CC(C)Oc1ccc2c(-c3ccnc(Nc4ccc(N5CCN(C)CC5)cc4)n3)cnn2n1 [GW696155],0
5,O=C(NCCCN1CCOCC1)c1cccc(Nc2nccc(Nc3ccc(Oc4ccccc4)cc3)n2)c1 [GW663929],5
6,COc1cc2c(cc1OC[C@@H](O)CO)ncc1c3ccc(C#N)cc3[nH]c21,0
7,CN(C1=C(c2ccccc2)C(=O)NC1=O)c1ccccc1 [SB-334860],0
8,Fc1ccc(-c2nn3c(OCC(F)(F)F)cccc3c2-c2ccncc2)cc1 [GW514784],0
9,O=C1NC(=O)C(N2CCc3ccccc32)=C1c1cccc(Cl)c1 [SB-408010],0
10,Cl.Nc1ncnc2occ(-c3ccc(NC(=O)Nc4cc(C(F)(F)F)ccc4F)cc3)c12 [SB-707548],0
11,NS(=O)(=O)CCc1cccc(Nc2nccc(-c3c(-c4cccc(NC(=O)c5c(F)cccc5F)c4)nn4ccccc34)n2)c1 [GSK336735],100
12,Cc1nnc(-c2ccc3ncc(-c4ccc(S(C)=O)cc4)n3c2)o1 (centres unmarked),9
13,COc1ccc(Nc2nccc(N3CCC(NC(=O)Nc4cccc(C(C)=O)c4)C3)n2)cc1 (centres unmarked) [GSK1379731],6
14,NCC(NC(=O)c1cc(-c2cn[nH]c2)c(-c2ccnc3[nH]ccc23)s1)c1ccccc1.O=C(O)C(F)(F)F.O=C(O)C(F)(F)F (centres unmarked) [GSK1325775],0
15,N#Cc1c(N2CCOCC2)sc(-c2ccn[nH]2)c1-c1ccc(Cl)cc1,0
16,c1ccc(-c2n[nH]cc2-c2ccnc3ccccc23)nc1 [GW271431],0
17,Nc1nc(-c2ccc3c(N)n[nH]c3c2)cc(N2CCCC2)n1 [GSK2227430],0
